These results are taken from PubChem BioAssay AID504467 (National Center for Advancing Translational Sciences (NCATS), 2011).

Screen size: about 330,000 compounds; about 7,700 (2.3%) were called active. Where a call stands in place of a potency, no number is given. Roughly 26% stayed inconclusive and do not appear here. Calls follow the shape of the dose curve; as a rule, active = well fitted inhibition curve with a large enough effect; inconclusive = small, poorly fitted or top-dose-only effect, or effect the other way; inactive = flat fitted curve, though single readings scatter. This excerpt belongs to a sample that is enriched for actives.
Potency is read from the fitted curve at half-maximal effect.

A short description of this assay: qHTS screen for small molecules that inhibit ELG1-dependent DNA repair in human embryonic kidney (HEK293T) cells expressing luciferase-tagged ELG1. Also: nearly all actives have a fitted effect of over 55% in size. The note with it: HEK293T ELG1-luciferase reporter, luminescence, 16 h, DNA damage induced by 5-fluorouridine; series mostly up to 46.1 µM. The gist of the method:
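Luminescence from the luciferase reporter, measured 30 min after ONE-Glo reagent at room temperature, was the read-out. Beforehand, 2,000 cells per well were exposed for 16 hr at 37 °C to 5-fluorouridine together with compound or vehicle.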
For orientation: Quantitative high-throughput screening tests each substance at several concentrations.
Turning to `O=C(N/N=C/c1cc(Cl)cc([N+](=O)[O-])c1O)C(O)(c1ccccc1)c1ccccc1`, the Potency is 16.4 µM (active).
In the case of `CCc1noc(C)c1C(=O)Nc1nc2ccc(OC)cc2s1`, the Potency result was “inactive”.
As for `CCCNC(=O)Nc1ccccc1C(=O)Nc1ccc(OC)cc1`, the Potency result was “inactive”.
As for `C=CCCC(=O)Nc1nc(C)c(-c2csc(Nc3ccc(Cl)cc3)n2)s1`, the figure is 18.4 µM (active); as for `CCCNC(=O)CCc1c(C)nc2c(c(C)nn2-c2ccc(C)cc2)c1C`, “inactive”; as for `COCCN(CC(=O)Nc1ccccc1C)S(=O)(=O)c1ccc(S(=O)(=O)N2CCCC2)cc1`, “inactive”.
To `CCN(CC(=O)NCCc1ccccc1)S(=O)(=O)c1ccc(C)cc1` belongs “inactive”.
To `O=C(O)C(NS(=O)(=O)c1cccc2nsnc12)c1ccccc1` (stereo not given) belongs “inactive”.
On to `O=S(=O)(c1cccs1)N1CCN(Cc2ccccc2)CC1`, for which the Potency entry is “inactive”.
For `NS(=O)(=O)c1cccnc1Nc1cccc(Cl)c1`, the Potency result is “inactive”.
For `COC(=O)[C@]1(CC(C)C)N[C@H](c2ccc(SC3CCCCC3)cc2)[C@@H]2C(=O)N(C)C(=O)[C@@H]21`, the Potency result was “inactive”.
On to `CN(C(=O)CSc1nnc(-c2ccc3c(c2)OCO3)o1)C1CCS(=O)(=O)C1` (stereo not given), for which the Potency entry was “inactive”.
As for `CCCCn1c(N)c(N(CCOC)C(=O)c2oc3ccc(OC)cc3c2C)c(=O)[nH]c1=O`, the entry is “inactive”; as for `COc1cc(/C=N\NC(=O)CNC(=O)c2cccc([N+](=O)[O-])c2)ccc1O`, “inactive”; as for `COc1cccc(/C=N/Nc2cc(C)nc(-c3ccccc3O)n2)c1O`, 5.8 µM (active).
For the compound `CN(C)CCCN(C(=O)COc1ccccc1)c1nc2c(Cl)cccc2s1`, the Potency result is “inactive”.
To `Cc1ccc(C)c(Cn2nnc3c(=O)[nH]c(C(=O)Nc4ccc(F)cc4)nc32)c1` belongs “inactive”.
As for `CCOC(=O)N1CCN(C(=O)c2cn(C)c3ccc(S(=O)(=O)N(CC)CC)cc3c2=O)CC1`, the entry is “inactive”.
As for `C/C(Cl)=C\Cn1c(Nc2cccc(C)c2)nc2c1c(=O)n(C)c(=O)n2C`, the figure is 9.2 µM (active); as for `O=C(OCC(=O)N1CCN(c2ccccc2)CC1)c1ccc([N+](=O)[O-])s1`, “inactive”.
On to `CCCN(CCC)c1ccc(C(O)c2nnc(-c3ccccc3)o2)cc1` (stereo not given), for which the Potency is 20.6 µM (active).
Take `Cc1c(C(=O)N2CCCC2)c(S(=O)(=O)NCC(C)c2ccccc2)c(C)n1C` (stereo not given): the Potency entry is “inactive”.
On to `Cc1ccc(S(=O)(=O)NCC2CCC(C(=O)N3CCOCC3)CC2)cc1` (stereo not given), for which the Potency result was “inactive”.
To `CN(CC(=O)Nc1ccc(Cl)cc1)CC(=O)Nc1cccc2ccccc12` belongs “inactive”; to `CN(C(=O)COC(=O)Cc1ccccc1[N+](=O)[O-])C1CCS(=O)(=O)C1` (stereo not given), “inactive”; to `c1ccc(-n2nnnc2NC2CCCCCC2)cc1`, “inactive”.
As for `Nc1nnc(SCC(=O)Nc2ccc3nc(SCC(=O)Nc4ccccc4)sc3c2)s1`, the figure is 1.84 µM (active).
In the case of `Cc1ccc(NC(=O)C2CCC(C(C)(C)C)CC2)cc1S(=O)(=O)N1CCOCC1` (stereo not given), the Potency is 23.1 µM (active).
Consider `Cc1cc(N/N=C/c2ccccc2F)c2ccccc2n1`, for which the Potency result is “inactive”.
`CCOC(=O)C1=C(c2ccc(OC)cc2)C(=O)c2ccccc2C1=O`: the Potency was 2.91 µM (active).
As to `CC(C)(CNC(=O)c1ccc(Cl)c(S(=O)(=O)N2CCc3ccccc3C2)c1)N1CCOCC1`, the Potency is 1.83 µM (active).
As for `NS(=O)(=O)c1ccc(NC(=O)COC(=O)c2cc3ccccc3oc2=O)cc1`, the entry is “inactive”; as for `COc1cc(CN2CCCC(C(=O)c3ccc(SC)cc3)C2)cc(Cl)c1O` (stereo not given), “inactive”; as for `CCc1ccc(Nc2n[n+](-c3ccccc3)c(-c3cccc(Cl)c3Cl)s2)cc1`, “inactive”.
As for `Cc1ccc(NC(=O)Cn2cnc3c(OCc4ccccc4)ncnc32)cc1C`, the entry is “inactive”; as for `CCOC(=O)c1nc(Nc2ccc(C(=O)OC)cc2)c2ccccc2n1`, 4.11 µM (active); as for `CCCN(CCC)c1nc2c(C)cccn2c(=O)c1/C=C1/SC(=S)N(Cc2ccco2)C1=O`, “inactive”.
To `COc1ccc(CC(=O)Nc2nc(-c3ccc(F)c(F)c3)cs2)cc1OC` belongs “inactive”.
As for `Cc1cccc(NC(=O)c2sc3nc4c(c(-c5ccco5)c3c2N)CCC4)c1`, the Potency entry was “inactive”.
As for `COc1ccc(C(C)(C)C)cc1NC(=O)CCN1C(=O)C2CCCCC2C1=O` (stereo not given), the entry is “inactive”.
As for `CC1(C)C[C@H]2C3=CCC4[C@@]5(C)CC[C@H](O)[C@](C)(CO)C5CC[C@@]4(C)[C@]3(C)C[C@@H](O)[C@@]2(CO)[C@@H](O)[C@@H]1O` (stereo not given in full), the entry is “inactive”; as for `CSc1ncccc1C(=O)Nc1cccc(S(=O)(=O)N2CCOCC2)c1`, “inactive”.
In the case of `COc1ccc(-c2csc(NC(=O)c3ccc(N4C(=O)CCC4=O)cc3)n2)cc1OC`, the Potency result is “inactive”.
For `CC(=O)c1c(C)[nH]c(C(=O)COC(=O)c2cccc(S(=O)(=O)N(C)c3ccccc3)c2)c1C`, the Potency is 18.4 µM (active).
As for `CCOc1ccc(CCNC(=O)CN2C(=O)NC3(CCc4ccccc43)C2=O)cc1OCC` (stereo not given), the entry is “inactive”.
For the compound `CCCN1CCn2c3c(c4cc(Br)ccc42)CCCC31` (stereo not given), the Potency entry was “inactive”.
To `CCn1c(=O)c(=O)n(CC)c2cc(S(=O)(=O)N3CCc4ccccc43)ccc21` belongs “inactive”; to `O=C(O)c1cnn2c(C(F)(F)F)cc(-c3ccccc3)nc12`, “inactive”.
`CCCCNc1nc2c(c(=O)n(C)c(=O)n2C)n1Cc1cccc(OC)c1`: the Potency is 5.17 µM (active).
As for `COc1cccc(NC(=O)c2cc(S(=O)(=O)N3CCc4ccccc43)cn2C)c1`, the entry is “inactive”; as for `CCCC(=O)N1CCN(c2nnc(-c3ccc(C)cc3)c3ccccc23)CC1`, “inactive”; as for `COC(=O)c1c(NC(=O)C2CC(C)=C(C)CC2C(=O)O)sc2c1CCCCC2` (stereo not given), “inactive”.
On to `Cc1ccc([C@@H]2CC=C(C(=O)O)[C@H](c3cccc(Cl)c3)N2S(=O)(=O)c2ccc(C)cc2)cc1`, for which the Potency entry is “inactive”.
To `CN(C)C(CNC(=O)Cc1ccc([N+](=O)[O-])cc1)c1ccccc1` (stereo not given) belongs “inactive”.
To `COc1ccc2oc(C)c(NC(C)=O)c2c1` belongs “inactive”; to `CC(OC(=O)/C=C/c1ccccc1)C(=O)Nc1ccc(C(N)=O)cc1` (stereo not given), “inactive”; to `Cc1nn(-c2ccccc2)c2c1c(C)c(CCC(=O)NCC1CCCO1)c(=O)n2C` (stereo not given), “inactive”.
As for `COc1ccc(S(=O)(=O)N2CCN(CC(=O)N3CCOCC3)CC2)cc1OC`, the entry is “inactive”.
As for `COc1cccc(-n2c(SCC(=O)NC3CCS(=O)(=O)C3)nc3ccccc3c2=O)c1` (stereo not given), the Potency entry was “inactive”.
As for `Cc1cccc(NS(=O)(=O)c2ccc(C)c(C(=O)NCC(c3ccccc3)N(C)C)c2)c1` (stereo not given), the entry is “inactive”.
